Source: PubChem BioAssay (EPA / NIEHS)
Inconclusive results are not listed. Activity calls are given as the source filed them. How the source made its calls: active means hit-call score of the fitted dose curve at least 0.9, where 1 is the maximum; inconclusive means response in the unintended direction; inactive means score below 0.9.

What was measured:
[1] = target: human Aurora Kinase A - serine/threonine-protein Kinase 6 (AurA), AURKA (gene 6790) (UniProt O14965); experiment: NVS_ENZ_hAurA: NovaScreen (NVS) Enzymatic Assay for human Aurora Kinase A - serine/threonine-protein Kinase 6 (AurA) (AID 2283142)
Outline: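 Recombinant human AurA activity read by fluorescence after mobility-shift separation of product from substrate; 1 hour incubation. Chemicals first run in duplicate at 25 uM, then concentration series to 50 uM if over threshold; fitted relative to DMSO.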

[2] = target: human Epidermal Growth Factor Receptor (EGFR), EGFR (gene 1956) (UniProt P00533); experiment: NVS_ENZ_hEGFR: NovaScreen (NVS) Enzymatic Assay for human Epidermal Growth Factor Receptor (EGFR) (AID 2283151)
Outline: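 Cell-free kinase assay, fluorescence plus electrophoretic mobility shift separating substrate and product, read 1 hour after dosing; loss of signal vs DMSO. Duplicate screen at 25 uM, then concentration-response to 50 uM.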

[3] = target: human Fibroblast Growth Factor Receptor 1 (FGFR1), FGFR1 (gene 2260) (UniProt P11362); experiment: NVS_ENZ_hFGFR1: NovaScreen (NVS) Enzymatic Assay for human Fibroblast Growth Factor Receptor 1 (FGFR1) (AID 2283159);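 on AC50: hits lower the signal so potencies describe inhibitors of the kinase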
Outline: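 Cell-free recombinant kinase with fluorescent substrate, product separated by electrophoretic mobility shift; read 1 hour after dosing, loss of signal relative to DMSO. Initial screen in duplicate at 25 uM, actives followed in concentration series.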

[4] = target: Protein deacetylase HDAC6 (Homo sapiens) (UniProt Q9UBN7); experiment: NVS_ENZ_hHDAC6: NovaScreen (NVS) Enzymatic Assay for human Histone Deacetylase 6 (HDAC6) (AID 2283164)
Outline: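 Concentration-response runs up to 50 uM followed a duplicate 25 uM single-point screen. Deacetylase activity of recombinant human HDAC6 read by fluorescence after 1 h, with mobility-shift separation of substrate and product; DMSO as baseline.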

[5] = target: human IkappaB Kinase alpha (IKKa), CHUK (gene 1147) (UniProt O15111); experiment: NVS_ENZ_hIKKa: NovaScreen (NVS) Enzymatic Assay for human IkappaB Kinase alpha (IKKa) (AID 2283167)
Outline: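 Compounds first run in duplicate at 25 uM, those meeting threshold (e.g. 30% inhibition) retested to maximum 50 uM. Enzyme activity of recombinant IKKa measured by fluorescence with electrophoretic mobility shift separation, 1 hour post-dosing, DMSO baseline.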

[6] = target: human p21 Activated Kinase 4 (PAK4), PAK4 (gene 10298) (UniProt O96013); experiment: NVS_ENZ_hPAK4: NovaScreen (NVS) Enzymatic Assay for human p21 Activated Kinase 4 (PAK4) (AID 2283189)
Outline: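 Extracted PAK4 enzyme activity read by fluorescence with mobility-shift separation 1 h after chemical addition. Duplicate single-concentration screen at 25 uM, DMSO as negative control.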

[7] = target: human Phosphatase and Tensin Homolog (PTEN), PTEN (gene 5728) (UniProt P60484); experiment: NVS_ENZ_hPTEN: NovaScreen (NVS) Enzymatic Assay for human Phosphatase and Tensin Homolog (PTEN) (AID 2283203)
Outline: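 Loss of fluorescent product signal after mobility-shift separation reports PTEN activity, recombinant human enzyme, 1 h after compound addition. Single 25 uM duplicate screen, then concentration-response on actives; DMSO baseline.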

[8] = target: human Protein Tyrosine Phosphatase Non-receptor Type 2 (PTPN2), PTPN2 (gene 5771) (UniProt P17706); experiment: NVS_ENZ_hPTPN2: NovaScreen (NVS) Enzymatic Assay for human Protein Tyrosine Phosphatase Non-receptor Type 2 (PTPN2) (AID 2283207)
Outline: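 Activity measured as fluorescence after mobility-shift separation of substrate and product, 1 h after compound. Duplicate single-point 25 uM primary testing, concentration series for actives; inhibition scored as signal loss relative to DMSO baseline.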

[9] = target: human Caspase 2 (CASP2), CASP2 (gene 835) (UniProt P42575); experiment: NVS_ENZ_hCASP2: NovaScreen (NVS) Enzymatic Assay for human Caspase 2 (CASP2) (AID 2283135)
Outline: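 Single-point duplicate testing at 25 uM preceded concentration series topping at 50 uM. Activity of the recombinant E. coli-derived protease was followed by fluorescent substrate cleavage 1 h post-dosing, relative to DMSO.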

[10] = target: Voltage-dependent N-type calcium channel subunit alpha-1B (Rattus norvegicus) (UniProt Q02294); experiment: NVS_IC_rCaChN: NovaScreen (NVS) Ion Channel Assay for rat Calcium Channel, Type N (CaChN) (AID 2283317)
[11] = target: rat Oxytocin Receptor (OXT), Oxtr (gene 25342) (UniProt P70536); experiment: NVS_GPCR_rOXT: NovaScreen (NVS) G Protein-Coupled Receptor Assay for rat Oxytocin Receptor (OXT) (AID 2283330)
Outline: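 Binding to rat uterine membrane receptor was followed by scintillation counting of filter-trapped radioligand after 1 h. A 25 uM duplicate single-point screen preceded concentration series with a top of 50 uM. Signal loss was analysed relative to DMSO.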

[12] = tested on: rat Monoamine Oxidase, MAO-A, Peripheral (MAOAP), gene 29253; experiment: NVS_ENZ_rMAOAP: NovaScreen (NVS) Enzymatic Assay for rat Monoamine Oxidase, MAO-A, Peripheral (MAOAP) (AID 2283237)
Outline: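 Scintillation counting tracked MAO-A activity in a cell-free rat liver mitochondrial membrane prep, read 1.17 hours after compound addition. Single-point duplicate testing at 25 uM preceded concentration-response follow-up; activity was fitted relative to DMSO.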

[13] = target: rat Monoamine Oxidase, MAO-B, Central (MAOBC), Maob (gene 25750) (UniProt P19643); experiment: NVS_ENZ_rMAOBC: NovaScreen (NVS) Enzymatic Assay for rat Monoamine Oxidase, MAO-B, Central (MAOBC) (AID 2283238)
Outline: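 Actives from a duplicate 25 uM screen went on to singleton concentration-response with a 50 uM maximum. Enzyme source was rat brain tissue MAO-B, assayed cell-free. Radiolabelled product was counted by scintillation 1.17 h post-dose, with signal loss relative to DMSO.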

[14] = target: rat Monoamine Oxidase, MAO-B, Peripheral (MAOBP), Maob (gene 25750) (UniProt P19643); experiment: NVS_ENZ_rMAOBP: NovaScreen (NVS) Enzymatic Assay for rat Monoamine Oxidase, MAO-B, Peripheral (MAOBP) (AID 2283242)
[15] = tested on: rat Monoamine Oxidase, MAO-A, Central (MAOAC), gene 29253; experiment: NVS_ENZ_rMAOAC: NovaScreen (NVS) Enzymatic Assay for rat Monoamine Oxidase, MAO-A, Central (MAOAC) (AID 2283243);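 further: potency refers to inhibition seen as signal drop below DMSO baseline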
Outline: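 Single-concentration duplicate testing at 25 uM, then concentration-response for actives, in a lysate-based radiodetection MAO-A activity assay from rat brain. Enzyme activity measured 1.5 hours post-dosing; DMSO served as negative control and baseline.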

[16] = target: human Caspase 10 (CASP10), CASP10 (gene 843) (UniProt Q92851); experiment: NVS_ENZ_hCASP10: NovaScreen (NVS) Enzymatic Assay for human Caspase 10 (CASP10) (AID 2283133)
Outline: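 Fluorescence-intensity enzyme read-out of E. coli-expressed CASP10 activity, 1 h after compound. Single-point duplicates at 25 uM preceded concentration-response testing (top 50 uM) of hits; inhibition expressed as signal loss versus DMSO.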

[17] = target: human Raf-1 Proto-Oncogene, serine/threonine Kinase (RAF1), RAF1 (gene 5894) (UniProt P04049); experiment: NVS_ENZ_hRAF1: NovaScreen (NVS) Enzymatic Assay for human Raf-1 Proto-Oncogene, serine/threonine Kinase (RAF1) (AID 2283216)
Outline: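 Single-point screening at 25 uM (duplicate), followed by singleton concentration-response to 50 uM maximum for chemicals exceeding threshold. Enzyme activity from fluorescent substrate-product mobility-shift separation after 1 h, relative to DMSO.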

[18] = target: Norway rat Vesicular Monoamine Transporter (VMAT2), neurotransmitter transporter, Slc18a2 (gene 25549) (UniProt Q01827); experiment: NVS_TR_rVMAT2: NovaScreen (NVS) Transporter Assay for Norway rat Vesicular Monoamine Transporter (VMAT2), neurotransmitter transporter (AID 2283376);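 further: actives lower the bound radioligand signal below the DMSO level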
Outline: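 Using rat forebrain membranes, specific radioligand binding to VMAT2 was measured by filtration and scintillation counting after 1 hour. Chemicals screened at 25 uM in duplicate, actives retested in concentration series, DMSO baseline.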

[19] = ATG_M_32_XSP2: Attagene TRANS-FACTORIAL Multi-Species (XSP2) HepG2 Assay for M19 Transcription Factor (Internal Marker) (AID 2283826)
Outline: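 Read-out: fluorescent reporter mRNA fragments resolved by capillary electrophoresis after RT-PCR, gain-of-signal versus DMSO baseline. Cells were human HepG2 carrying transfected multi-reporter units, exposed 24 h. Medium contained 3 nM 6-alpha-fluorotestosterone plus 1.5 nM norgestrel.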

[20] = target: human NIMA (Never In Mitosis Gene A)-Related Kinase 2 (NEK2), NEK2 (gene 4751) (UniProt P51955); experiment: NVS_ENZ_hNEK2: NovaScreen (NVS) Enzymatic Assay for human NIMA (Never In Mitosis Gene A)-Related Kinase 2 (NEK2) (AID 2283188)
Outline: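 Compounds were first screened in duplicate at 25 uM, with actives followed up in concentration series. Recombinant NEK2 activity, cell-free, was read 1 h after dosing by fluorescence intensity after mobility-shift separation. Signal loss was scored against DMSO.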

[21] = target: human Tyrosine Protein Kinase Receptor Tie-2 (Tie2), TEK (gene 7010) (UniProt Q02763); experiment: NVS_ENZ_hTie2: NovaScreen (NVS) Enzymatic Assay for human Tyrosine Protein Kinase Receptor Tie-2 (Tie2) (AID 2283225)
Outline: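 Substrate and product were separated by mobility shift and detected by fluorescence after a 1-hour reaction with recombinant Tie2. Chemicals passing a 25 uM single-point screen were titrated to a maximum of 50 uM. Results were normalized to DMSO baseline.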

Sequence of human Aurora Kinase A - serine/threonine-protein Kinase 6 (AurA), AURKA (gene 6790) (O14965 whole entry, looked up): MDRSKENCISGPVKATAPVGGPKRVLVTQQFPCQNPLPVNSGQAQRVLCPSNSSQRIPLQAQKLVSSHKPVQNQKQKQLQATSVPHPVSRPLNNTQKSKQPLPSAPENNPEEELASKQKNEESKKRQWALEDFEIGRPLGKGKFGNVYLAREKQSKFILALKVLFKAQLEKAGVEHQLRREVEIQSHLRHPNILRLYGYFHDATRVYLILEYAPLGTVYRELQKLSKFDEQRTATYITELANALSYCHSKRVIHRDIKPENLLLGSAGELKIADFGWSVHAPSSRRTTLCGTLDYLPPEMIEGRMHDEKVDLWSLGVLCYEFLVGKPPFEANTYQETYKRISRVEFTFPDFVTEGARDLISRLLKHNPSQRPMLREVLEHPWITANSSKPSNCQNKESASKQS
Sequence of human Caspase 2 (CASP2), CASP2 (gene 835) (P42575 whole entry, looked up): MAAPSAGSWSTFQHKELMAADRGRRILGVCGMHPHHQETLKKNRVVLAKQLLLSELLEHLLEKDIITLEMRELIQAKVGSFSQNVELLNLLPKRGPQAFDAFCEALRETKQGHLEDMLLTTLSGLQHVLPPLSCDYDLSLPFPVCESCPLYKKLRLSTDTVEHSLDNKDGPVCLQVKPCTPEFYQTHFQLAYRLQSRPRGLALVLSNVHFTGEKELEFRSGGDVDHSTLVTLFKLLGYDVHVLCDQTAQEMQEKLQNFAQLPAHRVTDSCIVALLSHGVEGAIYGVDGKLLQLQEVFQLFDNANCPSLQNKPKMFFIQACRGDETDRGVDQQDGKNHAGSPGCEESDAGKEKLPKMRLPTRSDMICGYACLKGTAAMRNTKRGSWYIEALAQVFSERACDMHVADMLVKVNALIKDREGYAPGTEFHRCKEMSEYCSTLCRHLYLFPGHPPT
Sequence of human Fibroblast Growth Factor Receptor 1 (FGFR1), FGFR1 (gene 2260) (P11362 whole entry, looked up): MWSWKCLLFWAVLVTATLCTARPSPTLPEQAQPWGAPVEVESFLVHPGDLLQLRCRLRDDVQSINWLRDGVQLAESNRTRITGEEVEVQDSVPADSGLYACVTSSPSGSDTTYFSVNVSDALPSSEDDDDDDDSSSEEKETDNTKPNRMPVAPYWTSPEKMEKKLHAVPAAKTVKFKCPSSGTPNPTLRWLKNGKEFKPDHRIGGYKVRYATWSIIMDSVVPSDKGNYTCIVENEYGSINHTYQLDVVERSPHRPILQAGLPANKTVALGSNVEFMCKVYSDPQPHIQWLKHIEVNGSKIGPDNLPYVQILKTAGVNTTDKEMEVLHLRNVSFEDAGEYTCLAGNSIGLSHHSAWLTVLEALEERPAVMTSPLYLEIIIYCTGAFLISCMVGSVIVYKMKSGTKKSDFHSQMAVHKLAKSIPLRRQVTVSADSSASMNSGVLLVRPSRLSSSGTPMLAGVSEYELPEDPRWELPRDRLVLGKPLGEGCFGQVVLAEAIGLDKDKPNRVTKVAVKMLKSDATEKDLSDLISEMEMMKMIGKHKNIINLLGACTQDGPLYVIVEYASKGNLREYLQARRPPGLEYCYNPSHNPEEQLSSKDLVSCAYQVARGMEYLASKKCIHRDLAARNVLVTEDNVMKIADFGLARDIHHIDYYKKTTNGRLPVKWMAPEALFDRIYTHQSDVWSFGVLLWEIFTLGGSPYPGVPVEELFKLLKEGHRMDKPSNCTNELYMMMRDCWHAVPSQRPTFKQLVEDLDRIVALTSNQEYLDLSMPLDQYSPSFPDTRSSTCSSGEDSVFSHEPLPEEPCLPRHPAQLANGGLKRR
Sequence of rat Monoamine Oxidase, MAO-B, Central (MAOBC), Maob (gene 25750) (P19643 whole entry, looked up): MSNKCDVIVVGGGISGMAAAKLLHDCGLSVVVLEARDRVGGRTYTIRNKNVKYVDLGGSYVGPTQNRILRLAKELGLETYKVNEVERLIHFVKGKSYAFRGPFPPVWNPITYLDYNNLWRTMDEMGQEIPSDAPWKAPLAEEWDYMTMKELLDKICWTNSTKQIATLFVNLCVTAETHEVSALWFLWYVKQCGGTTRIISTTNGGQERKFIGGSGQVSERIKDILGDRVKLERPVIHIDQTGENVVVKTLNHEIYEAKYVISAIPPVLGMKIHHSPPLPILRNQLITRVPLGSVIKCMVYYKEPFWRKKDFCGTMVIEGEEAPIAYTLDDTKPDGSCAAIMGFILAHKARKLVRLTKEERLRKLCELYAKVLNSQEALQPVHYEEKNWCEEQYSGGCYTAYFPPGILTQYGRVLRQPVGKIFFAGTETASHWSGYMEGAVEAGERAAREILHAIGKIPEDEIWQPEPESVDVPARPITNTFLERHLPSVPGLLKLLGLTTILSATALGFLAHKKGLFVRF
Sequence of human Phosphatase and Tensin Homolog (PTEN), PTEN (gene 5728) (P60484 whole entry, looked up): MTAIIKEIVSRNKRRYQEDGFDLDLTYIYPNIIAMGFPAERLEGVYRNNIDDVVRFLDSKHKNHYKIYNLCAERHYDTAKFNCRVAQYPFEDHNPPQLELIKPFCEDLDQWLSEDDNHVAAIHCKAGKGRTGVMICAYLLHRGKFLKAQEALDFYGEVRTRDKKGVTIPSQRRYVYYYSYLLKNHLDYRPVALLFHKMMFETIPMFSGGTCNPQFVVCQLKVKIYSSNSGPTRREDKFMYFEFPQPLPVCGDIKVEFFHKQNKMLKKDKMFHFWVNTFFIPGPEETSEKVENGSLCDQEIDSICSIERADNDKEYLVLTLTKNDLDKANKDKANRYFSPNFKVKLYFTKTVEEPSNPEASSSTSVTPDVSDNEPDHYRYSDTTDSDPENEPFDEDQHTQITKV
Sequence of human Raf-1 Proto-Oncogene, serine/threonine Kinase (RAF1), RAF1 (gene 5894) (P04049 whole entry, looked up): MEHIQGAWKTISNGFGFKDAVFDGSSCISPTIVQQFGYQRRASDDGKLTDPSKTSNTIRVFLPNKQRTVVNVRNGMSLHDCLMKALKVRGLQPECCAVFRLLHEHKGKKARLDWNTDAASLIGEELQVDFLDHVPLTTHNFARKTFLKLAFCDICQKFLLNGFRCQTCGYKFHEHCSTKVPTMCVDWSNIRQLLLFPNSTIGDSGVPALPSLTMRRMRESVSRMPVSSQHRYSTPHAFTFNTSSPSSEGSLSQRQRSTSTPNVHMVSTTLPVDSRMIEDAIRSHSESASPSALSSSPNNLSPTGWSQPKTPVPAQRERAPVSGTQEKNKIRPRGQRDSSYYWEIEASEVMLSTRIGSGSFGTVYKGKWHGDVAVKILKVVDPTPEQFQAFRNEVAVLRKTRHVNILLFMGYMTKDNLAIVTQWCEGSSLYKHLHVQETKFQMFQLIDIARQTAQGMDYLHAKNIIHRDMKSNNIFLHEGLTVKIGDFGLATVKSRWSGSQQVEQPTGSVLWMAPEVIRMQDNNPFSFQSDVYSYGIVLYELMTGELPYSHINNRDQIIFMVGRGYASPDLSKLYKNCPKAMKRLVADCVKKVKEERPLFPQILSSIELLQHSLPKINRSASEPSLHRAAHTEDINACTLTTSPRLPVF
Sequence of human p21 Activated Kinase 4 (PAK4), PAK4 (gene 10298) (O96013 whole entry, looked up): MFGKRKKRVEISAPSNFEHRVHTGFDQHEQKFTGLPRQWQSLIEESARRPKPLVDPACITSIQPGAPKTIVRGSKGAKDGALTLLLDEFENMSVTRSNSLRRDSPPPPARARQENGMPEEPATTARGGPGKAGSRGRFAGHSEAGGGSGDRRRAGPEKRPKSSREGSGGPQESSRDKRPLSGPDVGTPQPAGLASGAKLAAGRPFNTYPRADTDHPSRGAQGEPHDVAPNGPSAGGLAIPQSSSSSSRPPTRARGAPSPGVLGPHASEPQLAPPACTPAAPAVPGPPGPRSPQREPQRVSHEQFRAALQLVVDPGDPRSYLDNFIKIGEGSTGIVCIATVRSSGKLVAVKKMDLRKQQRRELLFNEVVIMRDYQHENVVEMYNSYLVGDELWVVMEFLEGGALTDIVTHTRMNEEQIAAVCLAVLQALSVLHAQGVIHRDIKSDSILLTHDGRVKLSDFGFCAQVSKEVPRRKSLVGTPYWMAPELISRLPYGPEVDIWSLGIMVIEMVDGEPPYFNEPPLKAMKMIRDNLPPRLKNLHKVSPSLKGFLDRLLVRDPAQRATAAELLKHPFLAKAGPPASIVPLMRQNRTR
Sequence of human Epidermal Growth Factor Receptor (EGFR), EGFR (gene 1956) (P00533 whole entry, looked up): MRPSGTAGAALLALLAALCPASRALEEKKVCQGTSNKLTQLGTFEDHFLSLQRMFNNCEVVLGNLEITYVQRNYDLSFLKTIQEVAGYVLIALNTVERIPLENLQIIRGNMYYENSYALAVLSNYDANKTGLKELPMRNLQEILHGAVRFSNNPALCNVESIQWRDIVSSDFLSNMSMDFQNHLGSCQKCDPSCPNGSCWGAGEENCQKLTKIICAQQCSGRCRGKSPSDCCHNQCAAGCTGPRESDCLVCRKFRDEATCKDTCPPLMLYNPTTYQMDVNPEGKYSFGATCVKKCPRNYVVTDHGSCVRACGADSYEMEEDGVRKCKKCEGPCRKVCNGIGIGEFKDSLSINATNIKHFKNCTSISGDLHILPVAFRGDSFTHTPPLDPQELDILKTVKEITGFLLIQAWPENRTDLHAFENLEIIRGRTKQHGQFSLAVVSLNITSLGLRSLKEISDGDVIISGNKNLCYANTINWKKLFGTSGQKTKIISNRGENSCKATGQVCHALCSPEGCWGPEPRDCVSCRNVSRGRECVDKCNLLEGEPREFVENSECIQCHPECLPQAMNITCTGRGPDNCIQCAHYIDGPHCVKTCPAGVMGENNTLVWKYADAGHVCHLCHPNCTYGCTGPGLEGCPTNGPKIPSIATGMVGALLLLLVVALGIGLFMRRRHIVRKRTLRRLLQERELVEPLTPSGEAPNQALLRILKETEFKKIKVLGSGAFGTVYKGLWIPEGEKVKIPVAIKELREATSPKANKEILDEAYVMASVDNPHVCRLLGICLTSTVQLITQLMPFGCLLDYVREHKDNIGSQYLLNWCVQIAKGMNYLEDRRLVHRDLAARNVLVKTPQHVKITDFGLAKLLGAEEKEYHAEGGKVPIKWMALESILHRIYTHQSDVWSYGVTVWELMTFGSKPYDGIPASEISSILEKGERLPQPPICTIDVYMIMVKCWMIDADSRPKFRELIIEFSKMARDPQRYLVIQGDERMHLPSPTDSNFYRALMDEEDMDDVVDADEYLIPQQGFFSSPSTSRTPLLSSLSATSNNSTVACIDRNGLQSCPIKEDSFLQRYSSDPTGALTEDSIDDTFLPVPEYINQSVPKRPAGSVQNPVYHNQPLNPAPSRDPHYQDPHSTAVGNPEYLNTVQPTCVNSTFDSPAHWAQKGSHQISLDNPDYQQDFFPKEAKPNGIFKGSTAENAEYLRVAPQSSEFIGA

O=c1[nH]cnc2c1ncn2[C@H]1CC[C@@H](CO)O1
outcome [1]: inactive
outcome [2]: inactive
outcome [3]: inactive
outcome [4]: inactive
outcome [5]: inactive
outcome [6]: inactive
outcome [7]: inactive
outcome [8]: inactive

NCC1(Cc2noc(=O)[nH]2)CCCCC1
outcome [9]: inactive
outcome [10]: inactive
outcome [11]: inactive

O=[N+]([O-])c1ccc(O)cc1
outcome [9]: inactive
AC50 [12]: 19.2 µM (active)
AC50 [13]: 18.1 µM (active)
AC50 [14]: 39.1 µM (active)
AC50 [15]: 16.6 µM (active)

O=C(O)CCCCC(=O)O
AC50 [16]: 11.4 µM (active)
outcome [17]: inactive

Cc1cccc2ccccc12
outcome [9]: inactive

O=C(O)c1ccc2c(c1)nc(C(=O)NC1CCN(C3CC3)CC1)n2Cc1cc(-c2ccc(Cl)s2)on1
outcome [1]: inactive

COC(=O)CC(=O)OC
outcome [9]: inactive

CN(C)c1ccc(Cc2ccc(N(C)C)cc2)cc1
outcome [1]: inactive

N[C@@H](Cc1c[nH]c2ccccc12)C(=O)O
outcome [9]: inactive

Oc1ccc2c(c1)-c1ccccc1C2
AC50 [3]: 32.7 µM (active)
AC50 [13]: 19.6 µM (active)
AC50 [15]: 0.743 µM (active)
outcome [18]: inactive
outcome [19]: inactive

O=C(O)Cc1cc(I)c(Oc2ccc(O)c(I)c2)c(I)c1
AC50 [1]: 1.37 µM (active)
outcome [2]: inactive
outcome [20]: inactive
outcome [17]: inactive
outcome [19]: inactive

c1ccc2ccccc2c1
outcome [1]: inactive
outcome [6]: inactive
outcome [7]: inactive

CC(C)c1ccc(C(=O)N=C(N)N)cc1S(C)(=O)=O
outcome [1]: inactive
outcome [21]: inactive

[O-]n1ccccc1=S.[O-]n1ccccc1=S.[Zn+2]
outcome [3]: inactive
